BL2 CD40 inh: inhibitors of CD40-induced NF-kB signaling, primary screen, BL2 cells, luciferase reporter, single point; CD40L-induced, 4 h; inhibition, % at 10 µM; 0.94% of 83,000 active;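 active means mean inhibition of at least 50% with a set share of replicates also reaching that level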;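 further: 0% = neutral control wells and 100% = IKK inhibitor VII at 50 µM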
* = called active by the depositor; [ ] = remark or other dose. The full list was thinned out, with hits kept by preference.

Screening C=CC(=O)N1C/C(=C/c2ccc(F)cc2)C(=O)/C(=C\c2ccc(F)cc2)C1 returned BL2 CD40 inh 68*.
`CCC(=O)N[C@H]1C=C[C@@H](CC(=O)NCCN2CCCCC2)O[C@@H]1CO` gave BL2 CD40 inh 1.
`Cc1ccccc1S(=O)(=O)N1[C@H](C#N)[C@H](c2ccc(C#CC3CCCCC3)cc2)[C@H]1CO` gave BL2 CD40 inh 48*.
`Nc1nc(N)c2cc(CNc3ccc(Cl)c(Cl)c3)ccc2n1` gave BL2 CD40 inh 92*.
For COc1ccc(CNC(=O)C[C@@H]2CC[C@H](NC(=O)c3ccc4c(c3)OCO4)[C@@H](CO)O2)cc1 the results were BL2 CD40 inh -7.
`COc1cccc(-c2cn(CC[C@@H]3CC[C@H](NC(=O)CC4CC4)[C@H](CO)O3)nn2)c1` gave BL2 CD40 inh 1.
`Cc1ccc(OCCCCn2cnc3ccccc32)cc1` gave BL2 CD40 inh 1.
For Cc1nnnn1/C(=C\c1ccccc1)C(=O)OCC(=O)Nc1ccc(Cl)cc1F the results were BL2 CD40 inh 78*.
For COCCNC(=O)C[C@@H]1CC[C@@H]2[C@@H](COc3ccc(NS(=O)(=O)c4ccc(Cl)cc4)cc3C(=O)N2C)O1 the results were BL2 CD40 inh -10[25 µM].
O=C(O/N=C(\c1ccccc1)c1ccccn1)c1cccc2ccccc12 was read as BL2 CD40 inh 3.
Cc1ccccc1S(=O)(=O)N1[C@H](C#N)[C@H](c2ccc(C#CC3CCCC3)cc2)[C@@H]1CO was read as BL2 CD40 inh -8.
CC(C)N(C[C@H]1N[C@H](CO)[C@@H]1c1ccccc1)C(=O)CN1CCOCC1 was read as BL2 CD40 inh -1[25 µM].
Screening N#C[C@H]1[C@H](c2ccc(C#Cc3cccc(F)c3)cc2)[C@@H](CO)N1C(=O)C1CCC1 returned BL2 CD40 inh 55*.
Screening CC(C)NC(=O)N1[C@H](CO)[C@H](c2ccc(C#CC3CCCCC3)cc2)[C@@H]1C#N returned BL2 CD40 inh 12.
`COC(=O)C[C@H]1CC[C@@H]2[C@@H](COc3ccc(NC(=O)Nc4cccc(C#N)c4)cc3C(=O)N2C)O1` gave BL2 CD40 inh 36[25 µM].
O=C(Nc1ccccc1)[C@@H]1[C@@H](CO)[C@@H]2Cn3c(cccc3=O)[C@@H]2N1Cc1ccccc1Cl was read as BL2 CD40 inh -5[25 µM].
`N#C[C@@H]1[C@@H](c2ccc(C#Cc3ccccc3F)cc2)[C@H](CO)N1C(=O)C1CC1` gave BL2 CD40 inh -4[25 µM].
Screening COc1ccc(S(=O)(=O)Nc2ccc3c(c2)C(=O)N([C@@H](C)CO)C[C@H](C)[C@@H](CN(C)Cc2ccc(C(F)(F)F)cc2)OCCCC[C@H](C)O3)cc1 returned BL2 CD40 inh 15[25 µM].
`CN1c2ccc(-c3cccc(F)c3)cc2[C@H]2[C@H](CCN2C(=O)c2ccc3c(c2)OCO3)[C@@H]1CO` gave BL2 CD40 inh -7[25 µM].
For O=C(C[C@@H]1C[C@@H]2c3cc(NC(=O)NC4CCCC4)ccc3O[C@@H]2[C@@H](CO)O1)NCCc1ccccc1 the results were BL2 CD40 inh -4.
Screening COc1ccccc1CNC(=O)C[C@@H]1C[C@H]2c3cc(NC(=O)Nc4ccccc4F)ccc3O[C@H]2[C@@H](CO)O1 returned BL2 CD40 inh -14[25 µM].
Screening CCC1(c2ncc[nH]2)Cc2ccccc2O1 (centres undefined) returned BL2 CD40 inh -4[25 µM].
C[C@H](CO)N1C[C@H](C)[C@H](CN(C)Cc2ccccc2)OCc2cnnn2CCCC1=O was read as BL2 CD40 inh -3.
CSc1nnc(NC(=O)c2nc(S(=O)(=O)Cc3ccccc3)ncc2Cl)s1 was read as BL2 CD40 inh 102*.
For COc1ccccc1C(=O)N1C[C@@H]2[C@H](c3ccccc31)[C@H](CO)N2C(=O)C1CCCC1 the results were BL2 CD40 inh 2.
C[C@@H]1CN([C@H](C)CO)C(=O)CCCn2nncc2CO[C@@H]1CN(C)C(=O)Nc1ccc(C(C)(C)C)cc1 was read as BL2 CD40 inh -13.
For N#C[C@@H]1N[C@H](CO)[C@@H]1c1ccc(C#Cc2ccccc2F)cc1 the results were BL2 CD40 inh -43[25 µM].
CO[C@H](CN(C)S(=O)(=O)c1ccc(C)cc1)[C@H](C)CN(C(=O)Nc1ccccc1F)[C@@H](C)CO was read as BL2 CD40 inh -5[25 µM].
CCCN1[C@H](C(=O)N2CCOCC2)[C@@H](CO)[C@@H]2Cn3c(ccc(-c4ccccc4)c3=O)[C@@H]21 was read as BL2 CD40 inh 3[25 µM].
`COc1ccc2c3c([nH]c2c1)[C@@H](CO)N(C(=O)Nc1ccc(F)cc1)CC31CCN(C(=O)Cc2ccncc2)CC1` gave BL2 CD40 inh -9[25 µM].
Screening CC(=O)NCCc1ccc(C(=O)COC(=O)c2ccco2)cc1 returned BL2 CD40 inh -1.
`O=C(CN1C(=O)c2ccccc2S1(=O)=O)Nc1ccccn1` gave BL2 CD40 inh 7.
